The source of these data is ChEMBL document CHEMBL1961873, “Compounds: GSK PKIS; Assays: Nanosyn kinase panel” (2012).

Experiment [1] has as its target T1, Serine/threonine-protein kinase D2 (Homo sapiens) (UniProt Q9BZL6).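 Further: mean value of PRKD2 inhibition, from the GSK PKIS screening panel.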
T1 sequence (whole entry): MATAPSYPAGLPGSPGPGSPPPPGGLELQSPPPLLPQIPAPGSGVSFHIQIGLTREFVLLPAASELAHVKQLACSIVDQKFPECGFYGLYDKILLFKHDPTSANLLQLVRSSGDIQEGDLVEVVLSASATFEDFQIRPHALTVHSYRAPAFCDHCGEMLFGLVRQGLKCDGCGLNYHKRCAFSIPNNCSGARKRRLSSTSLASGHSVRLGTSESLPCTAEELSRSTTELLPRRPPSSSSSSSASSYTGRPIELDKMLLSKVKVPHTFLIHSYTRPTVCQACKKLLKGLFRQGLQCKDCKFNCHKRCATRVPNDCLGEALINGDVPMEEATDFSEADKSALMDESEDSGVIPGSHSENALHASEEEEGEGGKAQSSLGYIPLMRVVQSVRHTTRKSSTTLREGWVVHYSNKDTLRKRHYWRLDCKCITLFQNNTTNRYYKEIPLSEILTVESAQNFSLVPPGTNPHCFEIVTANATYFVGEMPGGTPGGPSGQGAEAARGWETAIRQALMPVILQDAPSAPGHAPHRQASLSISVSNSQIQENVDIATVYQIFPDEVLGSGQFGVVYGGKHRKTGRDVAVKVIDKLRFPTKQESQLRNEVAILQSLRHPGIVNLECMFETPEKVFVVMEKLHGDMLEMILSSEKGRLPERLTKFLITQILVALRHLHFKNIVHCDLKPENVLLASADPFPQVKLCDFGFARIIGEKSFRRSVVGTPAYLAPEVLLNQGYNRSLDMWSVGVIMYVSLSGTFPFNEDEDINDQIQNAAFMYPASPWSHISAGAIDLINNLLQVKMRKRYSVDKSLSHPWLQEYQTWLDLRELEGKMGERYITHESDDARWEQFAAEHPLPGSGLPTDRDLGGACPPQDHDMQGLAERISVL
Particulars: at 1 µM.

In experiment [2] the target is T2, Serine/threonine-protein kinase D3 (Homo sapiens) (UniProt O94806).
T2 sequence (whole entry): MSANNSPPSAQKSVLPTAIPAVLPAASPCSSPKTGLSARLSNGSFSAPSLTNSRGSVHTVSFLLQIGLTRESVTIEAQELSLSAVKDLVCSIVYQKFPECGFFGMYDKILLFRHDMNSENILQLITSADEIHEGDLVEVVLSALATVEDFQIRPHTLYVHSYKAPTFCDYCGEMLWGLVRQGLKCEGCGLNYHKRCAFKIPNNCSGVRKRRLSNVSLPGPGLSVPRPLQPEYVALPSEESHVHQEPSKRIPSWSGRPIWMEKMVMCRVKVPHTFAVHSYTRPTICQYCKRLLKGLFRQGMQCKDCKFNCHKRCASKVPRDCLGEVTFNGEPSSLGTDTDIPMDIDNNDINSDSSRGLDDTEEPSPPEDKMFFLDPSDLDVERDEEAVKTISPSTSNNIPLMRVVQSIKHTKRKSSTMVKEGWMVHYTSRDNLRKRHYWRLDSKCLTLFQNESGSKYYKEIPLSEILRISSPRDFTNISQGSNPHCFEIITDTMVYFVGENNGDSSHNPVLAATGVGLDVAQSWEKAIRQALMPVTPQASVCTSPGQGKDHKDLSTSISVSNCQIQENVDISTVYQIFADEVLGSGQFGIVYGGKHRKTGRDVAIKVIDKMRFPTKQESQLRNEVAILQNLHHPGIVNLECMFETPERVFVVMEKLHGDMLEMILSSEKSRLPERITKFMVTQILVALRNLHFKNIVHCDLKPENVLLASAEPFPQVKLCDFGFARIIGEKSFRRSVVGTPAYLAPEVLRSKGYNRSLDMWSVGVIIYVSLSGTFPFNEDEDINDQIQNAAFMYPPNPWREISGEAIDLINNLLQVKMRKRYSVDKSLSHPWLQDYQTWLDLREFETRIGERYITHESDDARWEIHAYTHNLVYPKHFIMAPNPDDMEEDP
The conditions noted are these: at 0.1 µM.

The target in experiment [3] is T2, Serine/threonine-protein kinase D3 (Homo sapiens). The conditions noted are these: at 1 µM.
Experiment [4] deals with T3, cGMP-dependent protein kinase 1 (Homo sapiens) (UniProt Q13976).
T3 sequence (whole entry): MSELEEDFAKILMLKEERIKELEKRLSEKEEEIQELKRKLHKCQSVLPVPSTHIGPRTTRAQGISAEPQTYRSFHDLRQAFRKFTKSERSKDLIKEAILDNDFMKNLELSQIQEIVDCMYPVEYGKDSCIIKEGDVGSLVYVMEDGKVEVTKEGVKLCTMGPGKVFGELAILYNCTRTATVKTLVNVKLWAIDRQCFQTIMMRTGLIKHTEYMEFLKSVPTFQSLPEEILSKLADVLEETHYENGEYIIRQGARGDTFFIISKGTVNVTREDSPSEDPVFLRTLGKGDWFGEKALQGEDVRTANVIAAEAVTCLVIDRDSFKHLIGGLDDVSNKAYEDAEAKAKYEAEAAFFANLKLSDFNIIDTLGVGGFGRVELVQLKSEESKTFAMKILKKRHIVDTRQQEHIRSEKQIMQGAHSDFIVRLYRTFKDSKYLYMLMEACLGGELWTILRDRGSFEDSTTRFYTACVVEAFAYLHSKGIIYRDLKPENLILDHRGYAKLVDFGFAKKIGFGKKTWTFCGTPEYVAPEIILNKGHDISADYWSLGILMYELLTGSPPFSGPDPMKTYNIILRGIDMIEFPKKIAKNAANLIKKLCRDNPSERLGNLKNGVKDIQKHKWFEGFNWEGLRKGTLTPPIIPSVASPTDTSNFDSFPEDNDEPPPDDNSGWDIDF
The conditions noted are these: at 0.1 µM.

Experiment [5] deals with T3, cGMP-dependent protein kinase 1 (Homo sapiens). Particulars: at 1 µM.
The target in experiment [6] is T4, cGMP-dependent protein kinase 2 (Homo sapiens) (UniProt Q13237).
T4 sequence (whole entry): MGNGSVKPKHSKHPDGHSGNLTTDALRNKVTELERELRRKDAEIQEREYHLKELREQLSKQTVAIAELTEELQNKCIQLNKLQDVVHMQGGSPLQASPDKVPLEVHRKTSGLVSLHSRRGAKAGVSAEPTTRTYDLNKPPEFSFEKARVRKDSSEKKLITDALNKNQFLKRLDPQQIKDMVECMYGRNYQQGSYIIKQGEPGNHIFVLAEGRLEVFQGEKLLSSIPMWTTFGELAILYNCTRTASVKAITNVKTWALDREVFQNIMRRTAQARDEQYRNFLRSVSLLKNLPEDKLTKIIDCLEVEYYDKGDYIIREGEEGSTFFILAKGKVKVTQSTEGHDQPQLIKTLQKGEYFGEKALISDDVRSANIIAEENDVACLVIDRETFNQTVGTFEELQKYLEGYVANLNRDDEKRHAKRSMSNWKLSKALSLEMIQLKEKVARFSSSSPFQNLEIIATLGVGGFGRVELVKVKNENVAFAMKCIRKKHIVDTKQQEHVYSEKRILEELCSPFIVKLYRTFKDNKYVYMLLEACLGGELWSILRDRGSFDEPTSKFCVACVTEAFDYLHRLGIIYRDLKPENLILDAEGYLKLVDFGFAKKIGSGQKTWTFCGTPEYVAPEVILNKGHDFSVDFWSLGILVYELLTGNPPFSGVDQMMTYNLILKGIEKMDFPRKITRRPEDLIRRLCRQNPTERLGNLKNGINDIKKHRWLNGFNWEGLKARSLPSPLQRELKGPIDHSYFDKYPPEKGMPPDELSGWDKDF
Particulars: at 0.1 µM.

For experiment [7], the target named is T4, cGMP-dependent protein kinase 2 (Homo sapiens). The conditions noted are these: at 1 µM.
The target of experiment [8] is T5, cAMP-dependent protein kinase catalytic subunit PRKX (Homo sapiens) (UniProt P51817).
T5 sequence (whole entry): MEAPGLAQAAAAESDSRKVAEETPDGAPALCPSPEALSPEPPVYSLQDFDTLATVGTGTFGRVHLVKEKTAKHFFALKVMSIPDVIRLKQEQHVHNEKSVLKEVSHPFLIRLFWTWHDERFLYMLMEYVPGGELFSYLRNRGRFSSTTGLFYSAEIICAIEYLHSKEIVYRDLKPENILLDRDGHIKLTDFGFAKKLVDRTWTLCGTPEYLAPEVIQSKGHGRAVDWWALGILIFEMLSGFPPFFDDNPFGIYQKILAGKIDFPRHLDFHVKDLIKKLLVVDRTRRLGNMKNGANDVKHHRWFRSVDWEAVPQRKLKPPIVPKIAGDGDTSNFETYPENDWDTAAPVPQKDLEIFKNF
The conditions noted are these: at 0.1 µM.

Experiment [9] addresses T5, cAMP-dependent protein kinase catalytic subunit PRKX (Homo sapiens). The conditions noted are these: at 1 µM.
In experiment [10] the target is Rho-associated protein kinase 1 (Homo sapiens) (UniProt Q13464). The conditions noted are these: at 0.1 µM.
For experiment [11] the target is unchanged. The conditions noted are these: at 1 µM.
Experiment [12] deals with Rho-associated protein kinase 2 (Homo sapiens) (UniProt O75116). Particulars: at 0.1 µM.
Experiment [13] shares this target. The conditions noted are these: at 1 µM.
The target in experiment [14] is Ribosomal protein S6 kinase alpha-1 (Homo sapiens) (UniProt Q15418). The conditions noted are these: at 0.1 µM.
Experiment [15] shares this target. The conditions noted are these: at 1 µM.
Experiment [16] concerns the target Ribosomal protein S6 kinase alpha-3 (Homo sapiens) (UniProt P51812). The conditions noted are these: at 0.1 µM.
Experiment [17] has the same target. Particulars: at 1 µM.
The target of experiment [18] is Ribosomal protein S6 kinase alpha-2 (Homo sapiens) (UniProt Q15349). The conditions noted are these: at 0.1 µM.
Experiment [19] has the same target. The conditions noted are these: at 1 µM.
Experiment [20] concerns the target Ribosomal protein S6 kinase alpha-6 (Homo sapiens) (UniProt Q9UK32). The conditions noted are these: at 0.1 µM.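 Further: reported value is the mean inhibition of RSK4, from the GSK PKIS kinase inhibitor screen.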

Sequence of Ribosomal protein S6 kinase alpha-6 (Homo sapiens) (Q9UK32 whole entry): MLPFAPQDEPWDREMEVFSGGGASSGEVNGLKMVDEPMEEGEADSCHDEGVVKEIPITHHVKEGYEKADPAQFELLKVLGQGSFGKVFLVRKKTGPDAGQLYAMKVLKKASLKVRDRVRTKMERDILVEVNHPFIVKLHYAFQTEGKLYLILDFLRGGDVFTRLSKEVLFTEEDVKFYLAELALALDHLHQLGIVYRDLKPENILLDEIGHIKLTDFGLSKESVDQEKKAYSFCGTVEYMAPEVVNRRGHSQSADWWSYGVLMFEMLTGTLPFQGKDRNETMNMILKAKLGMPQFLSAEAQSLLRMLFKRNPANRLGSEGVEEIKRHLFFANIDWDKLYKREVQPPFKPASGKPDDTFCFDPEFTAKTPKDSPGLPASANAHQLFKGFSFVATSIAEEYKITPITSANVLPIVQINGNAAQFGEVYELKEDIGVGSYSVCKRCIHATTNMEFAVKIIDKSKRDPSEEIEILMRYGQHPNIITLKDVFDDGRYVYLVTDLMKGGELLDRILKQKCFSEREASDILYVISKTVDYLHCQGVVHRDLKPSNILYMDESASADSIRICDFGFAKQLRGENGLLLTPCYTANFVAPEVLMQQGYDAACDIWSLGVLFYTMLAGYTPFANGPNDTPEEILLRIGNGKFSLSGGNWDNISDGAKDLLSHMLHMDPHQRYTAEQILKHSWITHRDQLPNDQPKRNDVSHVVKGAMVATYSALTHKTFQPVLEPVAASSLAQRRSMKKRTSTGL
Sequence of Rho-associated protein kinase 2 (Homo sapiens) (O75116 whole entry, looked up): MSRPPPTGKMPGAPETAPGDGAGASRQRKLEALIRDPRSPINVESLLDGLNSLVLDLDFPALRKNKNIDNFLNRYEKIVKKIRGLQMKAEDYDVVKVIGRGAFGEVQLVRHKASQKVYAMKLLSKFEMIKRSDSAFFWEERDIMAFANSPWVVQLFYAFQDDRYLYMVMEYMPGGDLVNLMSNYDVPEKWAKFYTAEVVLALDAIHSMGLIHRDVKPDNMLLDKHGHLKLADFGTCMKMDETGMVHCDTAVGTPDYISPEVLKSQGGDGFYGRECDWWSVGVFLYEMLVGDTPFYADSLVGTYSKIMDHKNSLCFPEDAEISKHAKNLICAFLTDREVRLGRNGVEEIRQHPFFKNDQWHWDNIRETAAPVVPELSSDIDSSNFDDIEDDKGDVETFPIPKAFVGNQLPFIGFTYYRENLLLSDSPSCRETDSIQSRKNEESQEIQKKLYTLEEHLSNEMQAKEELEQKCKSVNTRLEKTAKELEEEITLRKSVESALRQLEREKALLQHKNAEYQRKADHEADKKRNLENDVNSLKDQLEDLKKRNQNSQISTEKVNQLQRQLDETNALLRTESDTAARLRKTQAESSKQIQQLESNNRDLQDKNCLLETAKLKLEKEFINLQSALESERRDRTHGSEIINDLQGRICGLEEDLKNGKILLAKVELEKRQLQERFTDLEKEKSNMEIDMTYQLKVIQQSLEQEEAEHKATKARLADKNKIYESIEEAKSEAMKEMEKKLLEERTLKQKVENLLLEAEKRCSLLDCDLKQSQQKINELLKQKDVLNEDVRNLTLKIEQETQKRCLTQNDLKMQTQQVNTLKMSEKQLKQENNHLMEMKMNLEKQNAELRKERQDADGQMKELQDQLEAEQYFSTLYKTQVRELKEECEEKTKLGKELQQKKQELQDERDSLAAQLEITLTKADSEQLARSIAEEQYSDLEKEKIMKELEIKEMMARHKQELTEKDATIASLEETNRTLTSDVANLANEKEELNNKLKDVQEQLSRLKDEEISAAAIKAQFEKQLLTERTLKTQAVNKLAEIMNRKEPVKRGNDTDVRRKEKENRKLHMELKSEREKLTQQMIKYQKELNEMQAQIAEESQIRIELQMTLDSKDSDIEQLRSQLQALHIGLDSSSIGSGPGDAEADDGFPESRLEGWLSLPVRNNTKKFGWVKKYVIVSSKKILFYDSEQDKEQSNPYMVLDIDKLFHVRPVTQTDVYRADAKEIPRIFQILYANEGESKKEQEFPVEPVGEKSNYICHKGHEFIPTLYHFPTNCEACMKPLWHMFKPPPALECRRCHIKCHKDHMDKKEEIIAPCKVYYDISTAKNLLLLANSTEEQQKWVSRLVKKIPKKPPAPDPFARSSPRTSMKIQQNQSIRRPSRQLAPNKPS
Sequence of Rho-associated protein kinase 1 (Homo sapiens) (Q13464 2-1354 limits assumed): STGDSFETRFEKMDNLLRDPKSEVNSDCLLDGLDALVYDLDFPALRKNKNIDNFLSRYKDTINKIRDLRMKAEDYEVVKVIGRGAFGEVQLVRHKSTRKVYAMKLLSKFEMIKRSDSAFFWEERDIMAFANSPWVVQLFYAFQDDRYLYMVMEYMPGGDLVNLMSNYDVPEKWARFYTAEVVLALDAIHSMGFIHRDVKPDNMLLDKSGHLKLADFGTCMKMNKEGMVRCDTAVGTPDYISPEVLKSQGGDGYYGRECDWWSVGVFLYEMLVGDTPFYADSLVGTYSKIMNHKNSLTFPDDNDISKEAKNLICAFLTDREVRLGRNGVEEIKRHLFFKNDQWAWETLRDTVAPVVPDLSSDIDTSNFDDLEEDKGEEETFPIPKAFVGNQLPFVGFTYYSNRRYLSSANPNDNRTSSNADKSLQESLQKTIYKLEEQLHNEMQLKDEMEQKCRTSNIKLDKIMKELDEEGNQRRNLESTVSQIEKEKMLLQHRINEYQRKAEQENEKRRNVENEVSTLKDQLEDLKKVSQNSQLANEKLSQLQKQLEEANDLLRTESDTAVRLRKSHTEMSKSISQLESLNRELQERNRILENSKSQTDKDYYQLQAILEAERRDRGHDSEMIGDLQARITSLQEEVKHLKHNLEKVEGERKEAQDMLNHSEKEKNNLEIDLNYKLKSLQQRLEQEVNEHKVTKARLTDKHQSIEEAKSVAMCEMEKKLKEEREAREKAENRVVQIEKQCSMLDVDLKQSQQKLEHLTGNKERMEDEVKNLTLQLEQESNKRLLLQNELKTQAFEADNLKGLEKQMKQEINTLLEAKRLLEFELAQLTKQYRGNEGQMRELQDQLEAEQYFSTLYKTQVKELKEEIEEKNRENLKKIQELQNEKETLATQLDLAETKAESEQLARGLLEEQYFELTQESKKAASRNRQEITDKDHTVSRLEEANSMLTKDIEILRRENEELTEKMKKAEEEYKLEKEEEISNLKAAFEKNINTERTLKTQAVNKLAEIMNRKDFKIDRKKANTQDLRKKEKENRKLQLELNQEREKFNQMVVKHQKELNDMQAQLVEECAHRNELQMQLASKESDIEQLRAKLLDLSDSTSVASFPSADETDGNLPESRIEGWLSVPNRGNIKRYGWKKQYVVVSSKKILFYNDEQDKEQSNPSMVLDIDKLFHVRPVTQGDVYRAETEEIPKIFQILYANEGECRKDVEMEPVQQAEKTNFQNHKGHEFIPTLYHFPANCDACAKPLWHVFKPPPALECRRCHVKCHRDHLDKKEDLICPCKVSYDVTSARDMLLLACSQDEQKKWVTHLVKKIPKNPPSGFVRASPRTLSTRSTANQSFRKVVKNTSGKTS
Sequence of Ribosomal protein S6 kinase alpha-1 (Homo sapiens) (Q15418 whole entry): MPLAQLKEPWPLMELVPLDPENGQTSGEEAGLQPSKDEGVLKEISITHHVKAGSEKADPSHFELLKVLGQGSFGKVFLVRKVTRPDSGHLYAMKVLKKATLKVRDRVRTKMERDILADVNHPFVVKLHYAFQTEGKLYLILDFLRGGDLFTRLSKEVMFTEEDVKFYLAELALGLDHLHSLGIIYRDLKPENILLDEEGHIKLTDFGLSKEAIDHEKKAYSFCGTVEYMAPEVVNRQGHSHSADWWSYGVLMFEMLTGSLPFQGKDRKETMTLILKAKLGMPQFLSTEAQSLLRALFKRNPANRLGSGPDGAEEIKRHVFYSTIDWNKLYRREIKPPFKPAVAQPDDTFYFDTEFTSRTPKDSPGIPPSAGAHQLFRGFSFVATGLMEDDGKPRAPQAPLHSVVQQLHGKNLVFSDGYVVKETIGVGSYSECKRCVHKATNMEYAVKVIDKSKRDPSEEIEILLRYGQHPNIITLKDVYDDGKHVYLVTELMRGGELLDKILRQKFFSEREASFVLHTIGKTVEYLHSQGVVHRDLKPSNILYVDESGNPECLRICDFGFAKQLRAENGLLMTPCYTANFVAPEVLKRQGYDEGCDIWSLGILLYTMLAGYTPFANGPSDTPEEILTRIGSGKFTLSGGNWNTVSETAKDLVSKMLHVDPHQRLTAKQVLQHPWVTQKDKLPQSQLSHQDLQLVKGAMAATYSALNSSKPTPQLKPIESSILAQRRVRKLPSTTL
Sequence of Ribosomal protein S6 kinase alpha-3 (Homo sapiens) (P51812 whole entry): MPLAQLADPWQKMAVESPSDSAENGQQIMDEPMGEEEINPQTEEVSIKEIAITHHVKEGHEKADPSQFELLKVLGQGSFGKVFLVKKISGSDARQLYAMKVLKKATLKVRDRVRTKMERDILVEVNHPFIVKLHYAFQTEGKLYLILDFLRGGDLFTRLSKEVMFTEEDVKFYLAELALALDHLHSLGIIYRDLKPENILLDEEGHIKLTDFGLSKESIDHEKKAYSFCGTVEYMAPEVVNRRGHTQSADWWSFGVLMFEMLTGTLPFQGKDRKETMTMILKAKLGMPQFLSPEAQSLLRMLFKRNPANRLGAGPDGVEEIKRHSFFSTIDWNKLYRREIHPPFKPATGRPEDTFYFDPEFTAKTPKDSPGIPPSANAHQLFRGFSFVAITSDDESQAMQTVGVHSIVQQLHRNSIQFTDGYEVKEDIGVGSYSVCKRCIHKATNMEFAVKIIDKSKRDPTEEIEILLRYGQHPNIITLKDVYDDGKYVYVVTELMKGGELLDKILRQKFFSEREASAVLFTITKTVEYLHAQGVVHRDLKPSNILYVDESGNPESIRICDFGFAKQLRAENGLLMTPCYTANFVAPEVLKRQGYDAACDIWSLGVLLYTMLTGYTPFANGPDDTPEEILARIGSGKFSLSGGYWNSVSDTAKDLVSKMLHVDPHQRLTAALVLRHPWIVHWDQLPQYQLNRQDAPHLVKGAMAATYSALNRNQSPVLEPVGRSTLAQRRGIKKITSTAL

As for `CS(=O)(=O)Nc1ccc(N/C=C2\C(=O)Nc3ccccc32)cc1`, the inhibition – broadly, the relative decrease from the control value, in per cent – in experiment [1] was 2.63%; in experiment [2] it was -1.78%; in experiment [3], -0.06%; in experiment [4] it was -1.67%; in experiment [5] it was -1.49%; in experiment [6], -0.94%. Moreover, the inhibition was 3.29% in experiment [7]; -0.88% in experiment [8]; 0.66% in experiment [9]; -0.53% in [10]; 1.4% in experiment [11]; -0.88% in [12]. In addition, the inhibition in experiment [13] came to 1.99%; in experiment [14], 1.8%; in experiment [15] it was 9.64%; in experiment [16] it was 1.88%; in experiment [17], 9.89%; in experiment [18], 0.85%. For the same compound, the inhibition is 13.8% in [19] and 0.95% in experiment [20].
As for `N#Cc1c(NC(=O)c2cccc3ccccc23)sc2c1CCCC2`, the inhibition in [1] stood at 2.96%; in experiment [2], 4.61%; in experiment [3], 4.09%; in [4], 3.4%; in experiment [5], 3.28%; in [6], 1.51%. In addition, the inhibition in experiment [7] was 3.5%; in experiment [8], 2.34%; in experiment [9], 1.92%; in [10], 0.98%; in [11], 2.34%; in [12], 1.81%. The inhibition is 1.22% in experiment [13]; 1.91% in experiment [14]; 0.22% in [15]; 1.01% in experiment [16]; 0.5% in experiment [17]; 2.55% in experiment [18]. The inhibition in experiment [19] came to 2.14%; in experiment [20], 1.14%.
On to `COc1ccc2cc(-c3c(-c4ccncc4)nc(-c4ccc([S+](C)[O-])cc4)n3C)ccc2c1` (stereo not given), for which the inhibition in [1] is 4.99%; in experiment [2], 3.54%; in experiment [3], 4.91%; in experiment [4] it was 1.31%; in experiment [5], 4.18%; in experiment [6], 2.83%. Also, the inhibition in [7] was 4.08%; in [8] it was 1.36%; in experiment [9], -0.32%; in experiment [10], 0.49%; in [11], 0.63%; in experiment [12], 2.12%. Besides, the inhibition in [13] was -0.11%; in experiment [14] it was 0.79%; in experiment [15], 0.09%; in experiment [16] it was 1.33%; in [17] it was 0.81%; in [18], 2.14%. The inhibition in [19] was found to be 3.12%; in [20], 0.84%.
